# Reference: PubChem BioAssay AID1671190 (National Center for Advancing Translational Sciences (NCATS), 2021)
# Out of some 580,000 compounds screened, about 6,100 (1.1%) were called active. About 15% were inconclusive and are not listed. The sample holds actives, similar compounds and a random draw of the others, so the mix is not that of the screen. Calls follow the shape of the dose curve; as a rule, active = well fitted inhibition curve with a large enough effect; inconclusive = small, poorly fitted or top-dose-only effect, or another doubt; inactive = no such curve, though single readings can be large or run the other way.
# Target: Polyunsaturated fatty acid lipoxygenase ALOX12 (Homo sapiens) (UniProt P18054)
# Sequence (P18054 whole entry, looked up): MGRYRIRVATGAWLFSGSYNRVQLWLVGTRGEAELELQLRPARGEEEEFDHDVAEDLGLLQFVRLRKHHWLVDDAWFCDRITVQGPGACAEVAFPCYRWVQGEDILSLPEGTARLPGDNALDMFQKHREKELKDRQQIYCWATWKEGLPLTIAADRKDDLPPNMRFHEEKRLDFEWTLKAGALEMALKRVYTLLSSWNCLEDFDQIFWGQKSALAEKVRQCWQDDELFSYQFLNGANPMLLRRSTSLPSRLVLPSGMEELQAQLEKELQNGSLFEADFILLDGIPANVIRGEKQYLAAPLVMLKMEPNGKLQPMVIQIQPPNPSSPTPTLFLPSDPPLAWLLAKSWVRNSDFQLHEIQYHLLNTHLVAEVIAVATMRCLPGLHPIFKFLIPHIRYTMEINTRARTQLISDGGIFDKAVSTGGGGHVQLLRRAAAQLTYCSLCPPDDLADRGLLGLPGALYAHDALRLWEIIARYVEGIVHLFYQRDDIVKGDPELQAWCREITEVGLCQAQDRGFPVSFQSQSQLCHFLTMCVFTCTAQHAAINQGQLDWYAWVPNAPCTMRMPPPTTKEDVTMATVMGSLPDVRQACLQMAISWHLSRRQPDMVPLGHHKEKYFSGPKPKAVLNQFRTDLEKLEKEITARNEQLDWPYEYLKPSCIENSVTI
# Experiment: Primary qHTS assay for inhibitors of human arachidonate 12S-lipoxygenase (ALOX12): Round 2
# Conditions: purified 12hLO, xylenol orange hydroperoxide absorbance; series mostly up to 108 µM; activity change, negative = inhibition: at the top concentration
# Procedure, shortened: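 Purified human 12hLO at 150 nM in 25 mM Hepes, 0.01% Triton X-100, pH 7.0, preincubated 15 min at room temperature with compound. Reaction started with 40 uM arachidonic acid, 30 min at room temperature. Hydroperoxide measured by Fe-xylenol orange, 573/405 nm absorbance ratio.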
# % is scaled to controls: 0 for no effect and ±100 for the full control effect; potency is read from the fitted curve at half-maximal effect.
SMILES,"activity change, negative = inhibition",Potency
COc1ccc(C(=O)NCCSc2ccccc2C)cc1,0% (inactive),–
Cc1ccc(-c2csc(-c3cc4c([nH]c3=O)CC(c3ccco3)CC4=O)n2)cc1 (stereo not drawn),–,2.24 µM (active)
COc1cc(C2C(C(=O)c3ccc(C)o3)=C(O)C(=O)N2CCc2ccccc2)ccc1O (stereo not drawn),–,35.5 µM (active)
Cc1ccc(C2CC(=O)C3=C(C2)OC(N)=C(C#N)C32C(=O)Nc3ccccc32)cc1 (stereo not drawn),6.42% (inactive),–
Cc1ncc(-c2ccc(S(=O)(=O)Nc3ccc(F)c(F)c3)cc2)o1,-25.2% (inactive),–
Oc1c(Cl)cc(Cl)c(Cl)c1Cc1c(O)c(Cl)cc(Cl)c1Cl,–,7.08 µM (active)
CS(=O)(=O)Nc1ccc([C@H]2OCC(=O)N(C3CCOCC3)[C@@H]2CO)cc1,10.1% [at 176 µM] (inactive),–
Cc1cc(/C=N/NC(N)=O)c(C)n1C1CCCCC1,6.3% (inactive),–
CCC(CC)C(=O)Nc1cccc(C(=O)N2CCCC2)c1,5.32% (inactive),–
CCc1nn2c(=O)cc(CNc3cccc(C(=O)NC4CC4)c3)nc2s1,–,10 µM (active)
CCC(=O)Nc1ccc2nc(-c3ccccc3C)oc2c1,-10.5% (inactive),–
Cc1ccc(NC2(C#N)C(=O)Nc3ccccc32)cc1 (stereo not drawn),0% (inactive),–
COC(=O)C1=C(O)/C(=C/c2ccc(OCC(=O)Nc3ccccc3)cc2)N=C1C,–,17.8 µM (active)
CCN(Cc1nc(-c2ccc(OC)c(OC)c2)no1)C(=O)Nc1cccc2ccccc12,6.76% (inactive),–
O=C(Nc1cccnc1)c1cc(-c2ccc(F)cc2)nc2ccccc12,-4.09% (inactive),–
CCNC(=S)NC1CC(C)(C)NC(C)(C)C1,-3.31% (inactive),–
COc1cc(/C=N/Nc2ccc(C)cc2)cc(Br)c1O,–,10 µM (active)
Clc1ccc(Cn2ncc3c(NCc4cccnc4)ncnc32)cc1,9.76% (inactive),–
Cc1ccccc1-c1cc(=O)c2cc(NC(=O)c3ccccc3F)ccc2o1,12.3% (inactive),–
CCC1(C)COC(c2ccc(OC)c(OC)c2)OC1 (stereo not drawn),-2.84% (inactive),–
COc1ccc(C2C(=O)N(C3CCCCCC3)CC(=O)N2CCc2ccc(Cl)cc2)cc1OC (stereo not drawn),-25.5% (inactive),–
Cc1ccccc1-c1cc(-c2ccccc2C)[nH]n1,-23.8% (inactive),–
Cc1c(Cl)cccc1NC(=O)[C@@]1(CC(=O)O)CC(/C=C/c2ccccc2)=NO1,-17.8% (inactive),–
O=C(C(c1ccccc1)c1ccccc1)N(Cc1ccco1)C1CC1,-2.19% (inactive),–
COCCn1nc2n(c1=O)CCN(S(=O)(=O)c1ccc(Cl)s1)CC2,7.1% (inactive),–
C=CCNC(=O)N1CC[C@H]2CC(=O)N(c3ccccc3)CC[C@H]2C1,0.74% [at 176 µM] (inactive),–

SMILES,"activity change, negative = inhibition",Potency
CC/C(=N/N=C(/CC)c1ccccc1)c1ccccc1,-0.0612% (inactive),–
CCOC(=O)N1CCN(C(=O)c2ccc(N3C(=O)CCS3(=O)=O)cc2)CC1,29.3% (inactive),–
Cn1ccnc1CNCC1(COc2ccc(C(F)(F)F)cn2)C[C@@H](O)[C@@H](O)C1 (stereo partly drawn),–,inactive
Fc1ccccc1-c1n[nH]c2c1CN(Cc1cccc3c1OCO3)CC2,-12.2% (inactive),–
CC1(C)N=C(SCc2ccccc2Cl)c2ccccc2N1,-9.25% (inactive),–
Cc1ccccc1N/C(SCc1ccc(Cl)cc1)=C(/C#N)C(N)=O,–,20 µM (active)
CC1(C)Cc2c(sc3c2c(=O)n(CCO)c(=O)n3CCc2ccccc2)CO1,-41.7% (inactive),–
O=C(Cc1ccc(F)cc1)N1CCC(n2cc(-c3nc(-c4ccccc4)no3)nn2)CC1,2.49% (inactive),–
COc1cccc(NC(=O)C2C(c3ccccc3)C2(Cl)Cl)c1 (stereo not drawn),–,35.5 µM (active)
Cc1ccccc1NC(=O)C(C#N)=C1CCCCC1,-8.66% (inactive),–
O=C(c1ccc2c(c1)N(C(=O)c1ccccc1)CC2)N1CCN(c2ccc(Cl)cc2)CC1,38.8% (inactive),–
Cc1oc2cc(OCC(=O)N3CCCCCC3)ccc2c(=O)c1-c1ccc(Cl)cc1,1.29% (inactive),–
O=C(NNC1CC(=O)N(c2cccc(Cl)c2)C1=O)c1cccnc1 (stereo not drawn),6.21% (inactive),–
CSc1ccccc1NC(=O)C(C)Nc1ccc2c(c1)CCN2C(C)=O (stereo not drawn),-8.13% (inactive),–
CC(O)CNCCOc1cccc(Oc2ccccc2)c1 (stereo not drawn),-17.6% (inactive),–
O=[N+]([O-])c1cccc(-c2noc([C@@H]3C[C@@H](O)CN3Cc3cccnc3)n2)c1,-5.09% [at 176 µM] (inactive),–
COc1ccccc1-c1nc(N2CCN(C)CC2)c2ccccc2n1,–,28.2 µM (active)
Cc1cccc(-n2c(C)cc(/C=N/NC(N)=S)c2C)c1,–,44.7 µM (active)
COc1ccc(-n2nnc(C(=O)NCc3ccccc3)c2N)cc1OC,-20.9% (inactive),–
O=C(Nc1nc2c(s1)CCCC2)c1ccccc1F,-9.3% (inactive),–
CCc1ccc(-c2ccccc2)nc1-c1ccccc1,6.65% (inactive),–
Cc1cccc(Oc2c(C(F)(F)F)oc3cc(OCC(=O)OCCC(C)C)ccc3c2=O)c1,11.5% (inactive),–
COc1ccc(C(=O)NC[C@@H]2C=C(C)[C@H](Cc3nnc(-c4cncn4C)o3)C[C@H]2C(C)C)cc1,5.16% (inactive),–
O=C(NC1C2CC3CC(C2)CC1C3)c1cccc(Br)c1 (stereo not drawn),-20.3% (inactive),–
C[C@@H](NC(=O)COc1ccccc1)c1c(-c2ccc(F)cc2)noc1C(=O)O,10.6% [at 176 µM] (inactive),–
COc1cccc2cc(/C=C(/C#N)c3nc4ccccc4[nH]3)oc12,-44.6% (inactive),–

SMILES,"activity change, negative = inhibition",Potency
CCNC(=O)CN(c1ccc(C)cc1)S(=O)(=O)c1ccc(SC)cc1,-25.5% (inactive),–
O=C(NC1CCS(=O)(=O)C1)c1cc2ccccc2oc1=O (stereo not drawn),-5.29% (inactive),–
COCc1nc(CCNC(=O)CCc2ccccc2)no1,-2.64% (inactive),–
COc1ccc(C(=O)NCc2ccc(C)cc2)cc1S(=O)(=O)N1CCCC1,30.3% (inactive),–
CCCCCCn1c(NC)nc2c1c(=O)[nH]c(=O)n2C,-2.64% (inactive),–
NCCCNC(=S)NCCCN(Cc1ccc(Cl)cc1)c1ccc(Br)cn1,–,39.8 µM (active)
Cc1cc(C(=O)OCC(=O)NC(=O)c2ccccc2)c2ccccc2n1,8.94% (inactive),–
CC1(C)Cc2sc3c(=O)n(Cc4ccc(Cl)cc4Cl)cnc3c2CO1,-10.1% (inactive),–
O=C(O)c1cc(-c2ccc3ccccc3n2)nc2ccc3ccccc3c12,2.92% (inactive),–
Cc1sc2ncnc(Sc3nnc(-c4ccccc4F)n3C)c2c1C,3.83% (inactive),–
O=C(NC(=S)Nc1ccccc1C(=O)O)c1ccc(-c2ccc(Br)cc2)o1,–,10 µM (active)
CSc1cccc(NC(=O)N[C@H]2CCN3C(=O)[C@H](Cc4ccc(F)cc4)NC(=O)[C@@H]3C2)c1,-21% (inactive),–
COc1ccccc1-c1cc(NC(C)=O)c2ncc(-c3ccc(F)cc3)n2c1,–,44.7 µM (active)
Cc1cccc(NC(NC(=O)C(C)C)(C(F)(F)F)C(F)(F)F)c1,-27.2% (inactive),–
CC(C)c1ccc(/C=N/NC(=O)c2cc(C3CC3)nc3ccccc23)cc1,-1.68% (inactive),–
COc1cc(CNCCSc2nnnn2C)ccc1OCc1ccc(Cl)cc1Cl,–,39.8 µM (active)
CC(C)CNC(=S)NNC(=O)c1nn(C)cc1Cl,-17.6% (inactive),–
COC(=O)C[C@H]1C=C[C@@H](NS(=O)(=O)c2ccc(C)cc2)[C@@H](CO)O1,5.66% (inactive),–
COc1ccc(C(=O)NC(=S)NNC(=O)c2c(-c3ccccc3)noc2C)cc1,–,35.5 µM (active)
CCOC(=O)C(NS(=O)(=O)c1ccc(C)cc1)(C(F)(F)F)P(=O)(OCC(C)C)OCC(C)C (stereo not drawn),–,39.8 µM (active)
Cc1[nH]n(C)c(=O)c1N=Nc1ccc(S(C)(=O)=O)cc1,–,6.31 µM (active)
Cn1c(=O)c2c(nc(CN3CCc4ccccc4C3)n2CCCc2ccccc2)n(C)c1=O,10.8% (inactive),–
CC(C)CCN1CC2(CCCN(C(=O)c3ccn(C)c(=O)c3)C2)CCC1=O (stereo not drawn),-3.41% (inactive),–
O=C(COC(=O)Cc1ccc(F)cc1)Nc1cc(S(=O)(=O)N2CCOCC2)ccc1N1CCCC1,10.8% (inactive),–
O=S(=O)(NCCc1nnc2ccc(SCc3ccc(Cl)cc3Cl)nn12)c1ccccc1,-19.8% (inactive),–
O=C(NS(=O)(=O)c1cccs1)[C@H]1O[C@@H](n2ccc(=O)[nH]c2=O)[C@H](O)[C@@H]1O,–,31.6 µM (active)

SMILES,"activity change, negative = inhibition",Potency
CCc1n[nH]c(=S)n1/N=C/c1c[nH]c2ccc(Br)cc12,–,15.8 µM (active)
COc1ccc(-c2cn(-c3ccc(OC)cc3)c(=S)[nH]2)cc1,–,25.1 µM (active)
Cc1nn2c(c1-c1ccnn1C(C)C)N(C(=O)c1ccc(Oc3ccccc3)cc1)CCC2,51.4% (inactive),–
Cc1ccccc1/C=C/C(=O)NC(C)CO (stereo not drawn),31.2% (inactive),–
Cc1[nH]nc2c1C(c1ccccc1Br)C1=C(COC1=O)N2 (stereo not drawn),-14.3% (inactive),–
COc1cccc(CN(C(=O)c2oc3cc(Br)ccc3c2C)C2CCS(=O)(=O)C2)c1 (stereo not drawn),-12.2% (inactive),–
Cc1cc(Br)ccc1NC(=O)C1CCCCC1,0.587% (inactive),–
CCOC(=O)/C=C/c1ccc(C(F)(F)F)cc1S(=O)(=O)NC(C)(C)C,-28.5% (inactive),–
COc1ccc(OC2CN(Cc3cccn3C)C2)cc1,5.21% [at 12.5 µM] (inactive),–
COc1ccc(Oc2ccc(NC(=O)Cn3ncc4ccc(OC)c(OC)c4c3=O)cc2)cc1,6.84% (inactive),–
O=C(Nc1ccccc1F)N1CC2CCC(C1)N2Cc1ccc(-c2cccnc2)cc1,0.675% [at 6.33 µM] (inactive),–
COC(=O)C1=C(C)N(Cc2ccc(F)cc2)C(=S)NC1c1cccc(Cl)c1 (stereo not drawn),–,39.8 µM (active)
CCc1nnsc1C(=O)N(C)Cc1c(F)cccc1Cl,34% (inactive),–
Cc1cc(S(=O)(=O)N2CCCN(C)c3ccccc32)ccc1F,-0.0222% (inactive),–
CC(C)CC(CC(C)C)=NNC(=O)COc1ccc(C#N)cc1,-15.3% (inactive),–
O=C(COC(=O)CNC(=O)c1cccc(Cl)c1)Nc1ncc(C(F)(F)F)cc1Cl,-24.8% (inactive),–
COCCN1C(=O)c2n[nH]c(-c3ccco3)c2C1c1ccc(O)cc1 (stereo not drawn),-7.24% (inactive),–
CC1CCN(S(=O)(=O)c2ccc3c(ccc(=O)n3CC(=O)NCc3ccccn3)c2)CC1,18.9% (inactive),–
CCCNC(=O)c1ccc(NC(=O)CCc2ccccc2)cc1,-1.02% (inactive),–
O=C1OC(C2CC2)c2cc3c(cc21)OCCO3 (stereo not drawn),0.0886% (inactive),–
Cc1ccc(C(=O)N2CCC(c3n[nH]c(=O)n3-c3ccccc3)CC2)cc1F,–,28.2 µM (active)
COC(=O)C[C@@H]1C=C[C@@H](NS(=O)(=O)c2cccc(OC)c2)[C@@H](CO)O1,-25.2% (inactive),–
CSc1ccccc1N=Cc1ccc(Cl)c(Cl)c1,3.85% (inactive),–
CCn1c(SCC(=O)NC2CC2)nnc1-c1ccncc1,0% (inactive),–
CC(Oc1ccc(-c2ccccc2)cc1)C(N)=O (stereo not drawn),47.2% (inactive),–
